Source: PubChem
A selection: hits, their analogues and other compounds. The true share with any hit is near 10%.
G9a block = qHTS Assay for Inhibitors of Histone Lysine Methyltransferase G9a. Potency, µM (top dose mostly 102 µM), inactives show at the top dose activity, negative = inhibition, most hits filed as inhibitors. hit rate 8.8% among 350,000. Histone-lysine N-methyltransferase EHMT2 (Homo sapiens), Q96KQ7. G9a H3K9 monomethylation, AlphaScreen, 2 h; also: % is scaled to controls: 0 for no effect and ±100 for the full control effect; nearly all actives have a fitted effect of over 75% in size
Target sequence (Q96KQ7 913-1193 limits assumed): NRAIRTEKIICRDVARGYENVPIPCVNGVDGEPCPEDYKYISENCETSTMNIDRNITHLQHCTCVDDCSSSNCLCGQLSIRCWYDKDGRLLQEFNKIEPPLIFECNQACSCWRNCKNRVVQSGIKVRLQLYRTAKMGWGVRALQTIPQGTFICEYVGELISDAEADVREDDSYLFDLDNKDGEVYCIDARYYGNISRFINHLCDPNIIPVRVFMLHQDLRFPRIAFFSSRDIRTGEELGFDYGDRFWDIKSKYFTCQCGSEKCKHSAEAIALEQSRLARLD
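Methyltransferase reactions run at room temperature for 2 h (20 nM enzyme, 500 nM biotin-H3K9 peptide, 20 uM SAM) after a 15 min compound preincubation; product detected by AlphaScreen beads and anti-H3K9me1 antibody.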
L3MBTL1 block = qHTS Assay for the Inhibitors of L3MBTL1; Lethal(3)malignant brain tumor-like protein 1 (Homo sapiens), Q9Y468; AlphaScreen L3MBTL1–H3K9me1 peptide binding; Potency, µM (doses to about 57.1 µM), without a hit: at the top dose activity, negative = inhibition, most hits filed as inhibitors; hit rate 0.66% among 230,000; AID 485360, 2010; also: % is scaled to controls: 0 for no effect and ±100 for the full control effect; nearly all actives have a fitted effect of over 60% in size
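First, the protein-peptide complex forms for 30 min at room temperature (L3MBTL1 50 nM, biotinylated H3K9me1 peptide 75 nM). Next, compounds are pin-transferred and incubated 30 min. Finally, AlphaScreen beads are added and read after 30 min.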
GLS inhibitor = qHTS for Inhibitors of Glutaminase (GLS); Glutaminase kidney isoform, mitochondrial (Homo sapiens), O94925; GLS enzymatic activity, qHTS titration; Potency, µM (highest dose often 45.5 µM), for the others: top-dose activity change, negative = inhibition, most hits filed as inhibitors; hit rate 0.21% among 410,000; AID 624170, 2012; also: % is scaled to controls: 0 for no effect and ±100 for the full control effect
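Assay buffer: 45 mM KH2PO4 pH 8.2, 0.02% Tween-20. hKGA acts on L-glutamine (1 mM solution added); product glutamate is reported by an oxidase/peroxidase Amplex Red coupling, with fluorescence taken at baseline and 30 min.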
JMJD2A Tudor = qHTS Assay for Inhibitors of JMJD2A-Tudor Domain | AlphaScreen JMJD2A-Tudor / H3K4me3 peptide binding | Potency, µM (doses to about 114 µM), for inactives: at the top dose activity change, negative = inhibition, usual class: inhibitors | hit rate 4.4% among 390,000 | AID 504339, 2011; also: % is scaled to controls: 0 for no effect and ±100 for the full control effect; nearly all actives have a fitted effect of over 50% in size
HP1b binding inh = HTS for Inhibitors of HP1-beta Chromodomain Interactions with Methylated Histone Tails. Chromobox protein homolog 1 (Homo sapiens), P83916. AlphaScreen HP1-beta / biotin-H3K9me3 peptide binding. Potency, µM (highest dose often 114 µM), for the others: at the highest dose activity change, negative = inhibition, usual class: inhibitors. hit rate 0.56% among 390,000. AID 540317, 2011; also: nearly all actives have a fitted effect of over 70% in size
Target sequence (P83916 whole entry, looked up): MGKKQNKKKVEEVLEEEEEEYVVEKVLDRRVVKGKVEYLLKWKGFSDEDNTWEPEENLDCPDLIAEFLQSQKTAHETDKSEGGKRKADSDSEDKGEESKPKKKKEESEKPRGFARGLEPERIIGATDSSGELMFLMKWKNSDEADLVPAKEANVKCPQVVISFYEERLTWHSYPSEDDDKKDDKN
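AlphaScreen: HP1-beta (50 nM) preformed 30 min with biotin-H3(1-18)K9me3 peptide (50 nM) in PBS pH 7.4, 0.01% Tween-20. Compound added for 30 min at RT, then streptavidin donor/nickel chelate acceptor beads (10 ug/mL) for 30 min.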
BAZ2B inh = qHTS Assay for Inhibitors of BAZ2B. AlphaScreen BAZ2B-H3K14Ac peptide displacement. Potency, µM (series often up to 114 µM), for inactives: at the top dose activity change, negative = inhibition, most hits filed as inhibitors. hit rate 4.4% among 360,000. AID 504333, 2011; also: % is scaled to controls: 0 for no effect and ±100 for the full control effect; nearly all actives have a fitted effect of over 60% in size
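AlphaScreen displacement: compounds (up to 110uM) incubated 30 min at room temperature with a preformed 50 nM BAZ2B/50 nM biotinylated H3K14Ac peptide complex in PBS pH 7.4 with Tween-20. Donor and acceptor beads at 10 ug/mL final added, 20 min light-protected before reading.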
* marks the source's active call; other numbers are inactive results; ? = inconclusive; . = no result given; [ ] = dose if it differs, or a comment. Calls follow the shape of the dose curve; as a rule, active = well fitted curve in the direction sought with a large enough effect; inconclusive = small, poorly fitted or top-dose-only effect, or another doubt; inactive = no such curve, though single readings can be large; an effect the other way counts as inactive or inconclusive. Potency is read from the fitted curve at half-maximal effect.

SMILES | G9a block | L3MBTL1 block | GLS inhibitor | JMJD2A Tudor | HP1b binding inh | BAZ2B inh
CCN(Cc1ccccc1)c1ccccc1 | . | . | 27% | 14% | 73% | .
O=[N+]([O-])c1cccc2ccc(/C=C/c3ccc(Cl)cc3)nc12 | 79µM* | -18% | 6% | ? | -31% | 57%
O=C(O)COc1ccc(/C=N/NC(=O)c2ccc(-c3csc(Nc4ccc(Cl)cc4)n3)cc2)cc1 | -105%[59 µM] | . | ? | 8.9µM* | 20µM* | 4µM*
COc1ccccc1-c1nnc(C2CCN(S(=O)(=O)c3ccccc3)CC2)o1 | ? | . | 0% | -8% | 46% | -14%
Cc1ccc(S(=O)(=O)c2cnc(SC(C)C(=O)Nc3ccccc3)[nH]c2=O)cc1 (stereo not given) | 0%[59 µM] | . | 6% | -20% | 35% | -1%
O=C(COc1ccccc1[N+](=O)[O-])N/N=C/C=C/c1ccco1 | 40µM* | -30% | 0% | -13%[57.1 µM] | 19% | -38%
NS(=O)(=O)c1ccc2nc(NC(=O)Nc3ccc(F)cc3)sc2c1 | 50µM* | . | 0% | -16% | 3% | 1%
Cc1cc(C(=O)N/N=C/c2ccc(O)c(O)c2O)c(C)n1-c1ccccc1 | 10µM* | ? | 16µM* | 56µM* | ? | 56µM*
CC(C)c1ccc(Nc2ncnc3c2c(-c2ccccc2)cn3-c2ccccc2)cc1 | -5%[59 µM] | . | -5% | -12% | 56% | 1%
CCCCOc1ccc(CSC(=N)N)cc1Cl | 3% | 29% | 20µM* | -7% | 9% | -2%
CN1CCc2c(sc(NC(=O)c3ccco3)c2C(N)=O)C1 | . | . | 31% | -6% | 15% | -10%
COc1ccc(OC)c(CCNC(=O)c2ccc3c(=O)[nH]c4c(C(=O)NC(C)C)sc(=S)n4c3c2)c1 | . | . | ? | 56µM* | ? | 40µM*
CCOc1ccccc1NC(=O)CSc1nnc2ccc(-c3cccnc3)nn12 | 5% | 10% | 0% | -5% | 31% | -15%
COc1ccccc1-c1c(C(F)(F)F)oc2cc(OC(=O)c3ccc([N+](=O)[O-])cc3)ccc2c1=O | 25µM* | 10% | -9% | ? | ? | ?
O=C(CNS(=O)(=O)c1ccc(Br)cc1Cl)OCC(=O)c1ccc[nH]1 | ? | -3% | 3% | -25% | 21% | -4%
O=C(CSc1nc(-c2ccccc2)[nH]c1-c1ccccc1)Nc1ccc2c(c1)OCO2 | 22µM* | . | -11% | ? | ? | 56µM*
Cc1cccc(OCCSc2nnc(-c3cccs3)o2)c1 | 175%[59 µM] | . | 2% | 165% | 171% | 438%
CCOc1ccc(-c2nc(CCl)cs2)cc1OC | 45µM* | 7%[11.4 µM] | -3% | 7%[57.1 µM] | 70% | ?
O=C(Nc1ccc(CN2CCOCC2)cc1)c1ccc(-c2cc(Cl)ccc2Cl)o1 | -13%[59 µM] | . | 0% | -11% | 11% | -36%
CCCN1CNc2c(c(=O)[nH]c(=S)n2CCc2ccccc2Cl)C1 | . | . | . | -12% | 37% | .
N#CCCN1CCN(C(=S)c2ccc(-c3cccc(Cl)c3)o2)CC1 | 8.9µM* | -11% | 2% | 35µM* | ? | 35µM*
CCOc1ccc(C(=O)c2oc3ccccc3c2NC(=O)Cc2coc3ccc(CC)cc23)cc1 | 15%[59 µM] | . | -7% | 40% | 80% | 5%
c1ccc(N/N=C(\Cc2nc3ccccc3[nH]2)c2ccccc2)cc1 | 1.4µM* | -7% | 8% | ? | -18% | ?
O=C(N=C1SC2CS(=O)(=O)CC2N1c1ccc(Cl)cc1Cl)C1CC1 (stereo not given) | 79µM* | . | -8% | -10% | 27% | -23%
CN(CC(=O)Nc1cccc(F)c1)CC(=O)Nc1ccccc1-c1ccccc1 | . | 4% | -6% | -19% | 39% | .
SMILES | G9a block | L3MBTL1 block | GLS inhibitor | JMJD2A Tudor | HP1b binding inh | BAZ2B inh
CN(C)S(=O)(=O)c1cccc(C(=O)Nc2ccccc2[N+](=O)[O-])c1 | -11%[59 µM] | -8% | -3% | -19% | 6% | ?
c1ccc(N=Nc2cn[nH]c2-c2ccco2)cc1 | ? | ? | 1% | ? | ? | ?
Cc1cc(C)c(Nc2cc(S(=O)(=O)O)c(N)c3c2C(=O)c2ccccc2C3=O)c(C)c1 | 2.8µM* | 16µM* | 16% | 7.9µM* | ? | 5.6µM*
CCCc1cc(=O)oc2cc(OC(C)C(=O)NC3CC(C)(C)NC(C)(C)C3)ccc12 (stereo not given) | 7.1µM* | . | -10% | -13% | 36% | -2%
O=C(N/N=C\c1cccnc1)c1cc(-c2ccc(Cl)s2)[nH]n1 | 32µM* | 15% | -9% | 56µM* | -8% | 50µM*
Cc1ccc(NC(=O)CCCn2c(=O)c3cccn3c3cccnc32)cc1C | 2%[59 µM] | . | -1% | 0% | 32% | -9%
O=C1CC(N2CCCCCC2)C(=O)N1c1ccc(F)cc1 (stereo not given) | 11µM* | -4% | -7% | -5% | 35% | -18%
COC(=O)c1ccc(NC(=O)CSCC(=O)OCC(=O)c2ccc(Br)cc2)cc1 | 10µM* | . | -2% | -8%[57.1 µM] | 56% | -4%
CCCC[C@@H]1CCCO[C@@](C(=O)NCC2CC2)(C(F)(F)F)C1 | . | . | . | -11% | 13% | .
Cn1c(C(=O)NCCN2CCOCC2)cc2c(=O)n(C)c3ccccc3c21 | ? | . | 13% | -17% | 52% | 10%
COc1ccccc1NS(=O)(=O)c1cc(NC(=O)Nc2cccc(C)c2)ccc1N1CCCCC1 | 25µM* | -8% | 8% | -24% | ? | -3%
CCc1ccc(NC(=O)CN2C(=O)C3(SCC(=O)N3c3ccccc3)c3ccccc32)cc1 (stereo not given) | -13%[59 µM] | . | -12% | -17% | 14% | 1%[57.1 µM]
O=C(Nc1ccc(Cl)c(Cl)c1)c1ccc(Cl)c(Cl)c1 | 20% | 20% | -2% | -9% | 31% | -13%
COc1ccc(OC)c(CCNC(=O)Cn2sc3nc(C)cc(C)c3c2=O)c1 | 1µM* | . | . | . | . | 50µM*
O=[N+]([O-])c1ccc(/C=N/NS(=O)(=O)c2ccc(Cl)cc2)o1 | 3.5µM* | 10% | 7% | ? | 24% | -38%
COc1ccc(NC(=O)Cn2c(=O)cc(C)c3c(C)nn(C)c32)cc1 | 6%[59 µM] | . | 1% | -4% | 38% | 8%
